Reference: PubChem BioAssay (NCATS)
Inconclusive results are not listed. Activity calls are given as the source filed them. Unless noted, calls follow the shape of the dose curve; as a rule, active = well fitted curve in the direction sought with a large enough effect; inconclusive = small, poorly fitted or top-dose-only effect, or another doubt; inactive = no such curve, though single readings can be large; an effect the other way counts as inactive or inconclusive.

Columns and labels:
[1] = AP1 Signaling Pathway (AID 357; active = well fitted curve in either direction with a large enough effect, not every such curve was filed as active;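 also: ME-180 reporter cells stimulated with EGF at its EC50 level; % is scaled to controls: 0 for no effect and ±100 for the full control effect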); details: ME-180 AP-1-bla reporter, EGF-induced, beta-lactamase ratio, 5 h; at 7.69 µM (top of the series) unless noted
Outline: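 Beta-lactamase reporter under AP-1 response element, ME-180 background. Stimulus: EC50 EGF. Compound exposure 5 h, 37 °C. Detection: CCF4, 2.5 h RT, 460/530 nm. Values: AC50 from titration.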

[2] = NFAT Signaling Pathway (AID 444; active = well fitted curve in either direction with a large enough effect, not every such curve was filed as active;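 also: carbachol stimulus at about its EC50 of 1 µM final; % is scaled to controls: 0 for no effect and ±100 for the full control effect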); details: Jurkat NFAT-bla M1, carbachol, beta-lactamase ratio, 5 h; at 7.69 µM (top of the series) unless noted
Outline: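 Jurkat cells carrying an NFAT-driven β-lactamase reporter and co-transfected muscarinic M1 receptor were treated with compound plus carbachol (1 uM final, an EC50 level) for 5 h at 37 °C. CCF4 loading followed for 1 h at RT; 460/530 nm ratio gave %activity.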

[3] = Stat Signaling Pathway (AID 446; active = well fitted curve in either direction with a large enough effect, not every such curve was filed as active;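 also: ME-180 cervical cancer cells given 40 pM IL-6 alongside compound; SIE-controlled beta-lactamase reporter measured as 460/530 nm FRET emission ratio; % is scaled to controls: 0 for no effect and ±100 for the full control effect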); details: ME-180 SIE beta-lactamase reporter, IL-6 stimulated, 5 h; at 7.69 µM (top of the series) unless noted
Outline: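 ME-180 SIE-bla cells; overnight plating; cpd + IL-6 40 pM, 5 h, 37 C; LiveBLAzer 2.5 h RT; 460/530 nm emission ratio. Normalized to 300 pM IL-6 and 125 nM JAK inhibitor controls.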

[4] = target: Glucocorticoid receptor (Homo sapiens) (UniProt P04150); assay: GR-GFP Redistribution (AID 450;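 active = compounds whose dose series gives a full or clear partial fitted curve of increased nuclear translocation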; also: potency is read from the fitted curve at half-maximal effect); details: U2OS GR-GFP nuclear translocation, laser cytometry, 2 h
[5] = target: Glucocorticoid receptor (Homo sapiens) (UniProt P04150); assay: GR-EFC Redistribution (AID 451; calls by dose curve; also: potency is read from the fitted curve at half-maximal effect); details: CHO-K1 GR-EFC translocation, beta-gal luminescence, 2 h
Outline: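 CHO-K1 cells stably expressing nuclear-localized β-gal enzyme acceptor and GR fused C-terminally to the enzyme donor fragment; ligand-driven nuclear translocation restores β-gal by complementation. Compounds titrated up to 46 uM final, 2 h at 37 °C; luminescence read.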

[6] = target: Mitogen-activated protein kinase 10 (Mus musculus) (UniProt Q61831); assay: JNK3 AlphaScreen Assay (AID 530; active = well fitted curve in either direction with a large enough effect, not every such curve was filed as active;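 also: kinase came from lysate of stimulated human HepG2 cells; signal reports phosphorylation of biotinylated GST-cJun 1-79 at Ser73 with 10 µM ATP; % is scaled to controls: 0 for no effect and ±100 for the full control effect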); details: JNK3 lysate, c-Jun phosphorylation; series mostly up to 57.1 µM
Outline: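 JNK3 came from HepG2 lysates pre-activated with IL-1beta and TNF-alpha and phosphorylated biotinylated GST-cJun (1-79) at 10 uM ATP, pH 7.6, room temperature. Compounds were titrated. AlphaScreen signal used anti-phospho-cJun (Ser73) antibody.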

[7] = target: 3',5'-cyclic-AMP phosphodiesterase 4B (Homo sapiens) (UniProt Q07343); assay: qHTS Assay for Inhibitors of PDE-IV (AID 607; active = well fitted activation curve with a large enough effect in the main read-out, with a control signal flat, not every such curve was filed as active; also: % of control where 0% means no effect); details: HEK293 ACTOne CNG channel cells, membrane potential fluorescence; series mostly up to 22.9 µM
Outline: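 ACTOne HEK293 cells carry a modified cAMP-gated CNG channel and express endogenous PDE4; plated 1000 cells/well, compounds up to 22.9 uM final. Membrane-potential dye fluorescence (ex 535/em 590) was read; parental cells received 10 uM forskolin + 100 uM RO 20-1724.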

[8] = qHTS Assay for Lipid Storage Modulators (AID 1519; calls by dose curve); details: Drosophila S3 cells, BODIPY lipid droplet/cell ratio, laser cytometry, cells loaded with oleic acid; for activity change, negative = inhibition: at 57.5 µM (top of the series)
Outline: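 Cells seeded at 5,000 per well were treated with compounds over a concentration series and loaded with oleic acid (400 uM, as added). Lipid droplet fluorescence (488 nm excitation, 500-530 nm channel) was read by laser-scanning cytometry and normalized to 20 uM Triacsin C.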

[9] = target: Dual specificity protein kinase CLK4 (Homo sapiens) (UniProt Q9HAZ1); assay: qHTS Assay for Inhibitors of CDC-like Kinase 4 (Kinase-Glo Assay) (AID 1770); details: recombinant Clk4, Kinase-Glo ATP depletion luminescence; series mostly up to 66.7 µM; also: % is scaled to controls: 0 for no effect and ±100 for the full control effect; nearly all actives have a fitted effect of over 65% in size
Outline: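 Readout: Kinase-Glo luminescence from ATP left after a 4.5 h room-temperature reaction of 25 nM Clk4 with 100 uM RS peptide and 1 uM ATP (final). Buffer: 25 mM Tris pH 7.5, 10 mM MgCl2.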

[10] = target: Dual specificity protein kinase CLK4 (Homo sapiens) (UniProt Q9HAZ1); assay: qHTS Assay for Inhibitors of CDC-like Kinase 4 (ADP-Glo Assay) (AID 1771); details: recombinant CLK4, ADP-Glo luminescence; series mostly up to 80 µM; also: % is scaled to controls: 0 for no effect and ±100 for the full control effect; nearly all actives have a fitted effect of over 70% in size
Outline: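 Clk4 (25 nM) was incubated 1 hr at room temperature with 100 uM RS repeat peptide and 1 uM ATP in buffer with 2 mM MgCl2, 0.5 mM EGTA, 2.5 mM DTT. ADP formed was quantified by ADP-Glo luminescence.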

[11] = target: Dual specificity protein kinase CLK4 (Homo sapiens) (UniProt Q9HAZ1); assay: qHTS Assay for Inhibitors of CDC-like Kinase 4 (ADP-FP Assay) (AID 1795); details: Transcreener ADP fluorescence polarization; series mostly up to 50 µM;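 also: recombinant human CLK4 phosphorylating RS repeat peptide at 1 µM ATP; % is scaled to controls: 0 for no effect and ±100 for the full control effect; nearly all actives have a fitted effect of over 60% in size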
Outline: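 FP readout: Orange Transcreener ADP2 tracer (4 nM) plus ADP antibody, read after 30 min at room temperature. Kinase step: 6.25 nM Clk4, 100 uM RS peptide, 1 uM ATP, pH 7.5, 1 h.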

[12] = target: Ubiquitin carboxyl-terminal hydrolase 1 (Homo sapiens) (UniProt O94782); assay: Inhibitors of USP1/UAF1: Pilot qHTS (AID 504865); details: purified USP1/UAF1, Ub-rhodamine cleavage fluorescence; series mostly up to 54.9 µM;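 also: rhodamine fluorescence freed from ubiquitin-rhodamine substrate followed over time; top concentration of the series differs between compounds; % is scaled to controls: 0 for no effect and ±100 for the full control effect; nearly all actives have a fitted effect of over 35% in size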
Outline: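 1nM USP1/UAF1 + cpd, 15 min RT; start w/ Ub-Rho 150nM final; kinetic FL 480/540 nm, 6 reads q60 s. Buffer 50mM HEPES pH 7.8, 0.5mM EDTA, 1mM TCEP, 0.01% Tween-20, 0.1 mg/ml BSA.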

[13] = Cell Viability qHTS for small molecule stabilizers of the endoplasmic reticulum resident proteome (AID 1508629); details: cell viability counter-screen, 100 nM thapsigargin for final 4 h
[14] = target: Lysosomal acid glucosylceramidase (Homo sapiens) (UniProt P04062); assay: Glucocerebrosidase-p2 (AID 348; in the data active = potency below about 10 µM; also: potency is read from the fitted curve at half-maximal effect); details: purified GBA, blue fluorogenic substrate, 40 min
Outline: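 Compounds titrated from 0.6 nM upwards against 0.2 nM enzyme in pH 5.9 citric acid/KH2PO4, taurocholate, tween-20; blue fluorogenic substrate 80 uM, 40 min room temperature, stopped and read Ex 365/Em 440 for AC50.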

[15] = target: Cytochrome P450 1A2 (Homo sapiens) (UniProt P05177); assay: p450-cyp1a2 (AID 410; calls by dose curve; also: potency is read from the fitted curve at half-maximal effect); details: recombinant CYP1A2, luciferin-ME demethylation, luminescence; series mostly up to 57 µM
Outline: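 Human CYP1A2 (20nM) demethylated Luciferin-ME at its Km (100uM) in 100mM KPO4. After 10 min compound preincubation, NADPH regeneration ran the reaction 60 min at room temperature. Luciferin was read by luminescence, normalized to 57 uM furafylline.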

[16] = target: Cytochrome P450 3A4 (Homo sapiens) (UniProt P08684); assay: qHTS Assay for Activators of Cytochrome P450 3A4 (AID 885); details: recombinant CYP3A4, Luciferin-PPXE luminescence, 60 min; series mostly up to 57.1 µM; also: nearly all actives have a fitted effect of over 65% in size
Outline: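 20nM CYP3A4 + 25uM Luciferin-PPXE (=KM), 200mM KPO4; cpd 10 min RT; NADPH regen, 60 min RT; stop w/ detection buffer, 20 min; luminescence. Normalized to 57 uM ketoconazole.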

[17] = Confirmatory qHTS for small molecule stabilizers of the endoplasmic reticulum resident proteome: Secreted ER Calcium Modulated Protein (SERCaMP) assay (AID 1508628); details: SERCaMP secreted luciferase ER calcium/proteostasis reporter; series mostly up to 76.3 µM; also: nearly all actives have a fitted effect of over 40% in size; also: potency is read from the fitted curve at half-maximal effect
Outline: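 We seeded SH-SY5Y-GLuc-SERCaMP cells, added compounds (three concentrations in the primary run, eleven up to 76.6 uM in confirmation), incubated 16 h, depleted ER calcium with thapsigargin, and read luciferase 4 h later.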

[18] = target: Cytochrome P450 3A4 (Homo sapiens) (UniProt P08684); assay: qHTS Assay for Inhibitors and Substrates of Cytochrome P450 3A4 (AID 884); details: recombinant CYP3A4, Luciferin-PPXE luminescence; series mostly up to 57.1 µM; also: potency is read from the fitted curve at half-maximal effect; nearly all actives have a fitted effect of over 50% in size
Outline: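 20 nM human CYP3A4 with 25 uM Luciferin-PPXE (at KM) in 200 mM KPO4, preincubated 10 min with compound; NADPH regeneration started a 60 min RT reaction. Luciferin detected by luminescence, normalized to 57 uM ketoconazole as full inhibition.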

[19] = Confirmation and Secondary Assay for Modulators of Hemoglobin Beta Chain Splicing at IVS2 654 locus (AID 910); details: HeLa EGFP-654 splicing reporter, GFP fluorescence, 48 h; series mostly up to 38.3 µM;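 also: per-well total GFP intensity by laser scanning cytometry after 2-day treatment; % of control where 0% means no effect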
Outline: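 HeLa cells stably carrying EGFP interrupted by mutant beta-globin IVS2-654 intron (CMV-driven) were treated with compound for 2 days at 37C; corrected splicing was scored as total peak GFP intensity per well (488 nm excitation, 500-520 nm emission).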

[20] = measured here: cell count channel max response
[21] = measured here: lipid channel max response

Glucocorticoid receptor (Homo sapiens), sequence (P04150 whole entry, looked up, the tested form may be a part): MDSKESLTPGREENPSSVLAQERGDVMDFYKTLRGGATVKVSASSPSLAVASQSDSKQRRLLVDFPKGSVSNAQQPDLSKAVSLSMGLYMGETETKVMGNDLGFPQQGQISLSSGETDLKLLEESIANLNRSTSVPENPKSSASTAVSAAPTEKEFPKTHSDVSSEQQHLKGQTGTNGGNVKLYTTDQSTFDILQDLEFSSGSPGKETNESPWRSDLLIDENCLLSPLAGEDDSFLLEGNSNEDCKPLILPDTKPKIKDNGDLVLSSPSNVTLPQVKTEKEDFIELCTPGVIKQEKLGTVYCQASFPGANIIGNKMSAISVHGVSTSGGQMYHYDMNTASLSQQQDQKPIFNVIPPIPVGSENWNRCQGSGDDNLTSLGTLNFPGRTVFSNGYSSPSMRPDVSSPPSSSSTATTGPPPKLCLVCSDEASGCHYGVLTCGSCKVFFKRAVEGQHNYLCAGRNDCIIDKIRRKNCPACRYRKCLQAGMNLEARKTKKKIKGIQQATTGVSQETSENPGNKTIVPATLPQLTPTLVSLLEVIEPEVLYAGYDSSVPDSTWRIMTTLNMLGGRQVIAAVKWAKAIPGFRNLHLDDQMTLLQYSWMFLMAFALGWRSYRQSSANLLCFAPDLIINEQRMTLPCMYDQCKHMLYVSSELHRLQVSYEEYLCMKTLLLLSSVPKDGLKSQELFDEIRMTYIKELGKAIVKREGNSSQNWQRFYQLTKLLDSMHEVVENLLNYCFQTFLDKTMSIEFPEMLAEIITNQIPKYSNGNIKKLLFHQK
Cytochrome P450 3A4 (Homo sapiens), sequence (P08684 whole entry, looked up): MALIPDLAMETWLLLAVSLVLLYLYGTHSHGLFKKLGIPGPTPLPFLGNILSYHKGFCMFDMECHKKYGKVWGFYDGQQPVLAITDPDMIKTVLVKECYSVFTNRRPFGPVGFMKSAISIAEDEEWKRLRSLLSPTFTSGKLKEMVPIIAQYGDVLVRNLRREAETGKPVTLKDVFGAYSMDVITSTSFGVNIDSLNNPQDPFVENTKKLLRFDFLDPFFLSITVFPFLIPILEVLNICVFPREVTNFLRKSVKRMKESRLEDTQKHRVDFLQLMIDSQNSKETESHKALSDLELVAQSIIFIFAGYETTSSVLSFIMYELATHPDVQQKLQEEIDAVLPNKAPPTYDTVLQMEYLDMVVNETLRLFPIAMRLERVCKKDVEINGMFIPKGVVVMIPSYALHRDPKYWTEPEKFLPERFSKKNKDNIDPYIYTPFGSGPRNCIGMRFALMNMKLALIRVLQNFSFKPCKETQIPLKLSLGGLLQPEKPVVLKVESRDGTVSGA
3',5'-cyclic-AMP phosphodiesterase 4B (Homo sapiens), sequence (Q07343 whole entry, looked up): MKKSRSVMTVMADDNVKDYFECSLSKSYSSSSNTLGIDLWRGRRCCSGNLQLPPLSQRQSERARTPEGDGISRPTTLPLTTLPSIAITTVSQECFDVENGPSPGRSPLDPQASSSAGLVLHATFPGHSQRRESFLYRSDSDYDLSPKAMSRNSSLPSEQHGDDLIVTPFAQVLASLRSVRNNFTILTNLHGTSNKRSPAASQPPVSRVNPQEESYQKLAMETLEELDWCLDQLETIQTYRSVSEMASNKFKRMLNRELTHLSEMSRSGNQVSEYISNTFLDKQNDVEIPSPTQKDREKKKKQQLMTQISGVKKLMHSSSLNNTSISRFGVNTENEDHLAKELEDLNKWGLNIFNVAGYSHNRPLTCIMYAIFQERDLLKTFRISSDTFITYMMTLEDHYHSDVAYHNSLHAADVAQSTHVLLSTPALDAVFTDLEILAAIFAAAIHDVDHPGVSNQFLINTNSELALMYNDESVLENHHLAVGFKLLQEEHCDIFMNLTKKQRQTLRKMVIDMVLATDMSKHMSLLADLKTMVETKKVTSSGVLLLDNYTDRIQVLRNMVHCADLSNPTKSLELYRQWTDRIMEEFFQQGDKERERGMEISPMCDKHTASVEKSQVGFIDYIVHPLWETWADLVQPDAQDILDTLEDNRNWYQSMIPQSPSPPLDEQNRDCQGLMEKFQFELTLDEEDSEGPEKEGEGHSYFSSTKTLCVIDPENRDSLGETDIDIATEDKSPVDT
Ubiquitin carboxyl-terminal hydrolase 1 (Homo sapiens), sequence (O94782 whole entry, looked up): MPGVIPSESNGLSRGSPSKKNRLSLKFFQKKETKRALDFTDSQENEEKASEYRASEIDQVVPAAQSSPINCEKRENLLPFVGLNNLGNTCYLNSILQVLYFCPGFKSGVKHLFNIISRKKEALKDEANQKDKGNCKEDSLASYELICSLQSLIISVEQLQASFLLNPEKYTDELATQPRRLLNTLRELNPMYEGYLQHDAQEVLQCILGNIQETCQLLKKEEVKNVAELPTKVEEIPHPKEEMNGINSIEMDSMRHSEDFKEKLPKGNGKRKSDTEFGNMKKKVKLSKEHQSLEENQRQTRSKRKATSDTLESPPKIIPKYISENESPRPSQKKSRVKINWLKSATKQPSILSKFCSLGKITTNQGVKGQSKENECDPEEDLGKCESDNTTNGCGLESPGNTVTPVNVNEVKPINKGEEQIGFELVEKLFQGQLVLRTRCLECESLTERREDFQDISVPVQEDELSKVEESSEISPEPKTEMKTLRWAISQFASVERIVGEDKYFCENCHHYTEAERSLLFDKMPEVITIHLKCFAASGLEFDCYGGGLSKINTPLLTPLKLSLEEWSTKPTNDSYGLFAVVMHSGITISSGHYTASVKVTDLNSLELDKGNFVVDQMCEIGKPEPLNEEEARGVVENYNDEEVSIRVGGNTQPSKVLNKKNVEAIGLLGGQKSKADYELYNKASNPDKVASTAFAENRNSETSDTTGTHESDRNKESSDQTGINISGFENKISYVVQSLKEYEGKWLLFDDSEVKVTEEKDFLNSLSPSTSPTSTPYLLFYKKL
Dual specificity protein kinase CLK4 (Homo sapiens), sequence (Q9HAZ1 whole entry, looked up): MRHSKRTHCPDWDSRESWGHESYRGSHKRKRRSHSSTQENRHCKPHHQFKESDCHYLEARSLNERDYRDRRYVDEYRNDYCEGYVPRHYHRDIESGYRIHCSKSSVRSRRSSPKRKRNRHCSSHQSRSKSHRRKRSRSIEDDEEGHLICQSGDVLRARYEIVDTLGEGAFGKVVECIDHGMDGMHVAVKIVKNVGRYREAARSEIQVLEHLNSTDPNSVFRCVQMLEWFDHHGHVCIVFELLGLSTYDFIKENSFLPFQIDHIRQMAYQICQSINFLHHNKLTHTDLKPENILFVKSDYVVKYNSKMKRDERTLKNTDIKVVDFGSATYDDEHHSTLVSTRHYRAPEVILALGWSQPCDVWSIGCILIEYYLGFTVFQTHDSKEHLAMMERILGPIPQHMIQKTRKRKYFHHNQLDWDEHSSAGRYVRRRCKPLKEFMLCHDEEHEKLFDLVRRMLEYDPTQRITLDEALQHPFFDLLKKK
Lysosomal acid glucosylceramidase (Homo sapiens), sequence (P04062 whole entry, looked up): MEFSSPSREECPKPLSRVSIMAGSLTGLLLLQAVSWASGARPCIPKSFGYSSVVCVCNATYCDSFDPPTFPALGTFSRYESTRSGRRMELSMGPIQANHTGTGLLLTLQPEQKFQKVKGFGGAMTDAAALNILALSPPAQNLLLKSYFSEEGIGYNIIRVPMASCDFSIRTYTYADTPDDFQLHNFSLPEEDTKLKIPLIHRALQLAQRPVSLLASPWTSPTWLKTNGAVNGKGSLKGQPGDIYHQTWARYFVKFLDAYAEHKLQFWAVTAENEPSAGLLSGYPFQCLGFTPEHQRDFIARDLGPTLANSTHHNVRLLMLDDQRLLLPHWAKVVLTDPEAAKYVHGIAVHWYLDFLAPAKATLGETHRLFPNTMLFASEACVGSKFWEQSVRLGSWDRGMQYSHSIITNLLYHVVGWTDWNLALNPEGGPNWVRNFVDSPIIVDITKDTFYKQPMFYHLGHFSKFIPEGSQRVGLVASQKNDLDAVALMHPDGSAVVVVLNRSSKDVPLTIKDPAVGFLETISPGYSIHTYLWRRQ
Cytochrome P450 1A2 (Homo sapiens), sequence (P05177 whole entry, looked up): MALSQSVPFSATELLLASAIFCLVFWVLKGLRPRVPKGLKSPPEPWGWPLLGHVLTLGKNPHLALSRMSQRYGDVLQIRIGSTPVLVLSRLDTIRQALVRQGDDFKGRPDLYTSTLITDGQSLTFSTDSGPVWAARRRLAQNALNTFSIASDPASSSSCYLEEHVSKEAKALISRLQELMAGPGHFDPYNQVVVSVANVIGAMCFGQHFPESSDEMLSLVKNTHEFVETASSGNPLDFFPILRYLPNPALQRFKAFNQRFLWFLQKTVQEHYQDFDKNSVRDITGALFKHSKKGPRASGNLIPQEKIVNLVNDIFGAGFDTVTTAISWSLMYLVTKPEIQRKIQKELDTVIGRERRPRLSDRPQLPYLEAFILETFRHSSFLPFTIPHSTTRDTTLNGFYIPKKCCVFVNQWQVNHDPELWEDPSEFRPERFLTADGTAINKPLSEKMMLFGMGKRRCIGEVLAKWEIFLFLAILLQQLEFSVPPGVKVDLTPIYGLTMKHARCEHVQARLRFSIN

Cn1c(=O)c(CCc2ccccc2)nc2cnc(OCc3ccccc3)nc21
inactive: activity change, negative = inhibition [1] -26% | activity change, negative = inhibition [2] -3.3% | activity, negative = inhibition [3] -13% | Potency [4] > 9.22 µM | Potency [5] > 46 µM | outcome [6] | Potency [7] | activity change, negative = inhibition [8] 2.86% | Potency [9] | Potency [10] | Potency [11] | Potency [12] | max response [13] -14.7%
15.4%: max response [8, 21]
13.9%: max response [8, 20]

O=c1c(-c2ccccc2)nc2cnc(N3CCNCC3)nc2n1-c1ccccc1
active: Potency [15] 7.94 µM
inactive: Potency [14] > 11.4 µM | Potency [4] > 9.22 µM | Potency [5] > 46 µM | outcome [6] | Potency [7] | Potency [16] | Potency [9] | Potency [10] | Potency [11] | Potency [12] | Potency [17]

COc1ccc(CNc2ncnc3ccc(-c4cccc(C#N)c4)cc23)c(OC)c1
-6.85%: max response [8, 20]
inactive: activity change, negative = inhibition [2] 16.5% | activity, negative = inhibition [3] -11.5% | Potency [4] > 46 µM | outcome [6] | Potency [16] | activity change, negative = inhibition [8] -0.414% | Potency [11] | Potency [12]
-11.4%: max response [8, 21]
active: Potency [15] 3.16 µM | Potency [18] 1.58 µM | Potency [17] 28.2 µM

O=c1c(-c2cccs2)nc2cnc(N3CCNCC3)nc2n1CCc1ccccc1
inactive: Potency [14] > 11.4 µM | Potency [4] > 9.22 µM | Potency [5] > 46 µM | Potency [7] | Potency [9] | Potency [11] | Potency [12] | Potency [17]
active: activity change, negative = inhibition [1] 82.5% [activator]

FC(F)(F)c1ccccc1-c1nc(N2CCNCC2)c2ccccc2n1
21.9%: max response [8, 21]
active: Potency [15] 10 µM | Potency [17] 20 µM
13.7%: max response [8, 20]
inactive: Potency [14] > 11.4 µM | activity change, negative = inhibition [1] 6.77% | activity, negative = inhibition [3] 11.2% | Potency [4] > 46 µM | Potency [5] > 46 µM | outcome [6] | Potency [7] | outcome [19] | activity change, negative = inhibition [8] 7.02%

Cc1ccccc1-c1nc(N2CCNCC2)c2ccccc2n1
inactive: Potency [14] > 11.4 µM | activity change, negative = inhibition [1] 12.7% | activity change, negative = inhibition [2] 2.71% | activity, negative = inhibition [3] -10.4% | Potency [4] > 46 µM | Potency [5] > 46 µM | outcome [6] | Potency [7] | Potency [16] | activity change, negative = inhibition [8] 4.63%
active: Potency [15] 5.01 µM | Potency [17] 12.6 µM
23.8%: max response [8, 20]
27.5%: max response [8, 21]

N#CCCn1c(=O)c(-c2ccc(Cl)cc2)nc2cnc(OCc3ccccc3)nc21
inactive: Potency [14] > 11.4 µM | activity, negative = inhibition [3] 1.91% | Potency [4] > 9.22 µM | Potency [5] > 46 µM | outcome [6] | activity change, negative = inhibition [8] 5.27% | Potency [17]
16.3%: max response [8, 21]
active: Potency [15] 2 µM
8.68%: max response [8, 20]
